From PubChem BioAssay (Tox21) come the findings set out here.

Values without a mark were called inactive. Results filed as inconclusive are left out. Calls of active or inactive are those of the source. The call rests on the fitted dose curve; in most records, active means well fitted curve in the direction sought with a large enough effect in the repeat runs; inconclusive means weak or mixed curves; inactive means no such curve, though single readings can be large; an effect the other way counts as inactive or inconclusive.

Test [1] is described as follows: Caspase-3/7 induction in CHO-K1 cells by small molecules, qHTS assay (AID 1346980). Further: nearly all actives have a fitted effect of over 15% in size. In outline: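 Wild-type cells were seeded at 1,500 per well and settled 5 hr at 37 C, 5% CO2, then exposed to DMSO-dissolved compounds for 17 hr. Caspase-Glo 3/7 reagent was added, and luminescence was read after 30min at room temperature.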
In general terms: Quantitative high-throughput screening tests each substance at several concentrations.

Test [2] addresses Nuclear receptor subfamily 1 group I member 2 (Homo sapiens) (UniProt O75469). Description: Human pregnane X receptor (PXR) small molecule agonists, qHTS assay (AID 1346982). Further: nearly all actives have a fitted effect of over 35% in size. Further: potency means the concentration at half of the fitted maximal effect. The method in brief:
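Tox21 qHTS; PXR-Luc HepG2; compounds pinned from DMSO; 24 hr, 37 C; ONE-Glo luciferase detection, 30 min room temperature.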

The target of test [3] is Cytochrome P450 2D6 (Homo sapiens) (UniProt P10635). The experiment in a line: Cytochrome P450 Family 2 Subfamily D Member 6 (CYP2D6) small molecule antagonists: luciferase reporter qHTS assay (AID 1671196). Further: nearly all actives have a fitted effect of over 50% in size. Further: potency means the concentration at half of the fitted maximal effect. On activity change, negative = inhibition: series mostly up to about 120 µM. The method in brief: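 Room-temperature luminescent CYP2D6 activity assay: compound preincubated 10 min with enzyme–substrate mix, NADPH-initiated reaction 1 h, detection reagent 20 min before reading.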
Cytochrome P450 2D6 (Homo sapiens), sequence (P10635 whole entry, looked up): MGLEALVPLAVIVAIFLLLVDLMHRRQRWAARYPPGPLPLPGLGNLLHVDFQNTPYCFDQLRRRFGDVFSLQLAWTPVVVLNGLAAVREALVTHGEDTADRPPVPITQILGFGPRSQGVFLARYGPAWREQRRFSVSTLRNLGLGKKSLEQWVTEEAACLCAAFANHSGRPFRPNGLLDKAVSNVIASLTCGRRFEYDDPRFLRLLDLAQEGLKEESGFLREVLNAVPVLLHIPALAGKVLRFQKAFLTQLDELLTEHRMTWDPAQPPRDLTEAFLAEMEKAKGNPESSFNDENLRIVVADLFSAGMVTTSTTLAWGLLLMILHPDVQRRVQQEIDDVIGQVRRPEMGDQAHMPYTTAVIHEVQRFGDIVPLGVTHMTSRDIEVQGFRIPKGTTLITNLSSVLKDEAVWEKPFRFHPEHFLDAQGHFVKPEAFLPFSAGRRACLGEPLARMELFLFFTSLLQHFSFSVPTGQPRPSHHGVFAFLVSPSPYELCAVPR
On the technique in general: A reporter such as luciferase makes a cellular process visible.

Test [4] deals with Cytochrome P450 2C19 (Homo sapiens) (UniProt P33261). Description: Cytochrome P450 Family 2 Subfamily C Member 19 (CYP2C19) small molecule antagonists: luciferase reporter qHTS assay (AID 1671197). Further: nearly all actives have a fitted effect of over 65% in size. Further: potency means the concentration at half of the fitted maximal effect. On activity change, negative = inhibition: series mostly up to about 120 µM. The method in brief: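 Inhibition of CYP2C19 was scored from loss of luminescence in a P450-Glo proluciferin substrate assay, NADPH-started and run 1 h at 37C, with ketoconazole as positive control.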
Cytochrome P450 2C19 (Homo sapiens), sequence (P33261 whole entry, looked up): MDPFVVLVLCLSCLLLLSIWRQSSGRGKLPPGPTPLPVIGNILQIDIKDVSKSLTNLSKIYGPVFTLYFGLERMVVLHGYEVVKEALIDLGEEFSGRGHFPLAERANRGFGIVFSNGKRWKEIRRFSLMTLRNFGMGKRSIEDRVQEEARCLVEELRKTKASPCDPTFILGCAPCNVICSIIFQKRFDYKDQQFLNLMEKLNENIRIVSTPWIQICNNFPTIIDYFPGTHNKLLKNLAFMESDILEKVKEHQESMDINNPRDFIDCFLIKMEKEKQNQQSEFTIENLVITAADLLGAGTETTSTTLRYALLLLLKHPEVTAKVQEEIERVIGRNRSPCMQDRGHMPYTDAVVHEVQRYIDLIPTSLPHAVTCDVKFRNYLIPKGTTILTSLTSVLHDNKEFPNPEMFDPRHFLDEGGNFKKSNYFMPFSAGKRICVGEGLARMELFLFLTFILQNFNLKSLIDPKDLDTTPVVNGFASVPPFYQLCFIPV

For test [5], the target named is Cytochrome P450 2C9 (Homo sapiens) (UniProt P11712). The experiment in a line: Cytochrome P450 Family 2 Subfamily C Member 9 (CYP2C9) small molecule antagonists: luciferase reporter qHTS assay (AID 1671198). Further: nearly all actives have a fitted effect of over 50% in size. Further: potency means the concentration at half of the fitted maximal effect. On activity change, negative = inhibition: series mostly up to about 120 µM. The method in brief: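 CYP2C9 activity was measured with a P450-Glo proluciferin substrate. Enzyme–substrate mix was held with compound for 10 min at room temperature, then NADPH regeneration solution was added for 1 h at 37C. Luciferin product was read as luminescence.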
Cytochrome P450 2C9 (Homo sapiens), sequence (P11712 whole entry, looked up): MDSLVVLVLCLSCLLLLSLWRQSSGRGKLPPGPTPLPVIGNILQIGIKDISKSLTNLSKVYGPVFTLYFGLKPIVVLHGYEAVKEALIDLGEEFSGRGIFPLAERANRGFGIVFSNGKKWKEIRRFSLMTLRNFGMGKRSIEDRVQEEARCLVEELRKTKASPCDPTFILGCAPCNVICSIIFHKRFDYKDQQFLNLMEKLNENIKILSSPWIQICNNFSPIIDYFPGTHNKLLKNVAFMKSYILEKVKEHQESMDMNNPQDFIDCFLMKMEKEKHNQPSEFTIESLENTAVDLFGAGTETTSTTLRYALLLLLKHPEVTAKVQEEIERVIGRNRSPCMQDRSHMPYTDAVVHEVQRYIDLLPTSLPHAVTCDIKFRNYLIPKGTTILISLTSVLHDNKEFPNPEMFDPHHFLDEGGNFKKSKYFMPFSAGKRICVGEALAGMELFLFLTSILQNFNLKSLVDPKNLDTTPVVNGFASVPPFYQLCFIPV

The target in test [6] is Cytochrome P450 1A2 (Homo sapiens) (UniProt P05177). The experiment in a line: Cytochrome P450 Family 1 Subfamily A Member 2 (CYP1A2) small molecule antagonists: luciferase reporter qHTS assay (AID 1671199). Further: nearly all actives have a fitted effect of over 50% in size. Further: potency means the concentration at half of the fitted maximal effect. On activity change, negative = inhibition: series mostly up to about 120 µM. In outline: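 Room-temperature CYP1A2 reaction with proluciferin substrate: compounds added from DMSO, 10 min preincubation, NADPH regeneration for 1 h. Luciferin detection reagent then added; luminescence recorded as RLU.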
Cytochrome P450 1A2 (Homo sapiens), sequence (P05177 whole entry, looked up): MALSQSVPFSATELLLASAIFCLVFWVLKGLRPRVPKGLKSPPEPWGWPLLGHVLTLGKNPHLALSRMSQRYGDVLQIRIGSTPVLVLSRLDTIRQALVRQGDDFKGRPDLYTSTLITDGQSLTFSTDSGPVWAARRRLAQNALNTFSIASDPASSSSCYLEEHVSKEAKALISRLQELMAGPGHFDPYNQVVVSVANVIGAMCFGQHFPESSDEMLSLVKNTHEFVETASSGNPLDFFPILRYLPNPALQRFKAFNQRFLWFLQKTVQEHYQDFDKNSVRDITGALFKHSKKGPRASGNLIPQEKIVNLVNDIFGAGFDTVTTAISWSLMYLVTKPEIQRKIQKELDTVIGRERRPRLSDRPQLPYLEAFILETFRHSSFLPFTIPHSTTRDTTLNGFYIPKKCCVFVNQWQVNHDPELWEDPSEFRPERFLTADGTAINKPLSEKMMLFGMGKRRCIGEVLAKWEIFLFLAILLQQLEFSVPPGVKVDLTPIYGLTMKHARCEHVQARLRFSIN

The target in test [7] is Voltage-gated inwardly rectifying potassium channel KCNH2 (Homo sapiens) (UniProt Q12809). Description: Human Ether-a-go-go-Related Gene (hERG) channel small molecule antagonists: fluorescence cell-based qHTS assay (AID 1671200). Further: nearly all actives have a fitted effect of over 50% in size. Further: potency means the concentration at half of the fitted maximal effect.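 On activity change, negative = inhibition: hERG-expressing U2OS cells given a thallium stimulus after FluxOR II dye loading; series mostly up to about 77 µM.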 The method in brief:
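Kinetic two-minute fluorescence traces, sampled at 1 s, were collected following thallium stimulus of U2OS cells (1000 per well) that had been cultured overnight at 37 C and loaded with FluxOR II.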
For orientation: Block of hERG is tested as a sign of cardiac risk.

Test [8] is described as follows: Caspase-3/7 induction in HepG2 cells by small molecules, qHTS cell viability counter screen (AID 1346981). Further: series mostly up to about 92 µM; nearly all actives have a fitted effect of over 30% in size. The method in brief: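 After a 5-hr attachment period at 37 C and 5% CO2, wild-type HepG2 cells received compounds in DMSO. Sixteen hours later CellTiter-Fluor was dispensed and the fluorescent signal quantified after a further hour.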
Test [9] addresses Cytochrome P450 3A4 (Homo sapiens) (UniProt P08684). Description: Cytochrome P450 Family 3 Subfamily A Member 4 (CYP3A4) small molecule antagonists: luciferase reporter qHTS assay (AID 1671201). Further: nearly all actives have a fitted effect of over 50% in size. Further: potency means the concentration at half of the fitted maximal effect. On activity change, negative = inhibition: series mostly up to about 120 µM. In outline:
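Proluciferin-to-luciferin conversion by CYP3A4, NADPH-regenerated, 1 h RT; luminescence read as RLU. Ketoconazole as control.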

Test [10] addresses Nuclear receptor subfamily 1 group I member 2 (Homo sapiens) (UniProt O75469). The experiment in a line: CYP3A4 induction through human pregnane X receptor (PXR) by small molecules, qHTS assay (AID 1346984). Further: nearly all actives have a fitted effect of over 40% in size. Further: potency means the concentration at half of the fitted maximal effect. The method in brief:
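Cells (DPX-2; HepG2 with PXR element plus CYP3A4-promoter luciferase) settled 5hr, then were treated 24hr at 37C. A 3hr, 3uM-final Luciferin-IPA step preceded luminescence measurement with One-Glo.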

Test [11] has the same target. Description: Human pregnane X receptor (PXR) activation by small molecules, qHTS assay (AID 1346985). Further: nearly all actives have a fitted effect of over 40% in size. The method in brief:
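DPX-2 cells (HepG2 co-transfected with a PXR response element and a CYP3A4-promoter luciferase construct) were seeded at 2,000 per well, rested 5 hr at 37C, then exposed to DMSO-dissolved compounds for 24 hr. Activation was read as luciferase luminescence.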
On the % scale 0 is the no-effect control and ±100 the full control effect.

Cytochrome P450 3A4 (Homo sapiens), sequence (P08684 whole entry, looked up): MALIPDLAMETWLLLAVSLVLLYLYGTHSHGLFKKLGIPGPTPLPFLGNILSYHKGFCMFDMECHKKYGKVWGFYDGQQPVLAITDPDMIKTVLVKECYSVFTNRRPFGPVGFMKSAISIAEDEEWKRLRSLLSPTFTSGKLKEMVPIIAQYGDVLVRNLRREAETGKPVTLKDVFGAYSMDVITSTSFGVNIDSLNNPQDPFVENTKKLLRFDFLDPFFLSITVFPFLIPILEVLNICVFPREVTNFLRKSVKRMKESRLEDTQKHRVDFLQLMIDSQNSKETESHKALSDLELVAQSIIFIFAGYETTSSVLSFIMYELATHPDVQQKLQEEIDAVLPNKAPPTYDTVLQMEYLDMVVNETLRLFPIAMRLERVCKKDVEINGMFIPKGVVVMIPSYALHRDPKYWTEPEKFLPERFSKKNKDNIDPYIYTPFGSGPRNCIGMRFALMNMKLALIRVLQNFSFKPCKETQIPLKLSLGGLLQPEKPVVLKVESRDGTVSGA
Nuclear receptor subfamily 1 group I member 2 (Homo sapiens), sequence (O75469 whole entry, looked up): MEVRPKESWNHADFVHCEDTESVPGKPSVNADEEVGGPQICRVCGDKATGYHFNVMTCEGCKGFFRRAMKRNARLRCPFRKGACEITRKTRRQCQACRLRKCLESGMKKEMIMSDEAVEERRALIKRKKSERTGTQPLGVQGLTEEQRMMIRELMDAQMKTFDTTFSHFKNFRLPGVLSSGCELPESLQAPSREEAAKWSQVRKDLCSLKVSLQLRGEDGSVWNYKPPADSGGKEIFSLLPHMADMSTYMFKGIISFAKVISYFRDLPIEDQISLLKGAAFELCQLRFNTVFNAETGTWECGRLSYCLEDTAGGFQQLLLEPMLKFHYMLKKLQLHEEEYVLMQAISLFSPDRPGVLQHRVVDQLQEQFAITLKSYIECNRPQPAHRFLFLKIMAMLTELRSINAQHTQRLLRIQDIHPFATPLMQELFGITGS
Voltage-gated inwardly rectifying potassium channel KCNH2 (Homo sapiens), sequence (Q12809 whole entry, looked up): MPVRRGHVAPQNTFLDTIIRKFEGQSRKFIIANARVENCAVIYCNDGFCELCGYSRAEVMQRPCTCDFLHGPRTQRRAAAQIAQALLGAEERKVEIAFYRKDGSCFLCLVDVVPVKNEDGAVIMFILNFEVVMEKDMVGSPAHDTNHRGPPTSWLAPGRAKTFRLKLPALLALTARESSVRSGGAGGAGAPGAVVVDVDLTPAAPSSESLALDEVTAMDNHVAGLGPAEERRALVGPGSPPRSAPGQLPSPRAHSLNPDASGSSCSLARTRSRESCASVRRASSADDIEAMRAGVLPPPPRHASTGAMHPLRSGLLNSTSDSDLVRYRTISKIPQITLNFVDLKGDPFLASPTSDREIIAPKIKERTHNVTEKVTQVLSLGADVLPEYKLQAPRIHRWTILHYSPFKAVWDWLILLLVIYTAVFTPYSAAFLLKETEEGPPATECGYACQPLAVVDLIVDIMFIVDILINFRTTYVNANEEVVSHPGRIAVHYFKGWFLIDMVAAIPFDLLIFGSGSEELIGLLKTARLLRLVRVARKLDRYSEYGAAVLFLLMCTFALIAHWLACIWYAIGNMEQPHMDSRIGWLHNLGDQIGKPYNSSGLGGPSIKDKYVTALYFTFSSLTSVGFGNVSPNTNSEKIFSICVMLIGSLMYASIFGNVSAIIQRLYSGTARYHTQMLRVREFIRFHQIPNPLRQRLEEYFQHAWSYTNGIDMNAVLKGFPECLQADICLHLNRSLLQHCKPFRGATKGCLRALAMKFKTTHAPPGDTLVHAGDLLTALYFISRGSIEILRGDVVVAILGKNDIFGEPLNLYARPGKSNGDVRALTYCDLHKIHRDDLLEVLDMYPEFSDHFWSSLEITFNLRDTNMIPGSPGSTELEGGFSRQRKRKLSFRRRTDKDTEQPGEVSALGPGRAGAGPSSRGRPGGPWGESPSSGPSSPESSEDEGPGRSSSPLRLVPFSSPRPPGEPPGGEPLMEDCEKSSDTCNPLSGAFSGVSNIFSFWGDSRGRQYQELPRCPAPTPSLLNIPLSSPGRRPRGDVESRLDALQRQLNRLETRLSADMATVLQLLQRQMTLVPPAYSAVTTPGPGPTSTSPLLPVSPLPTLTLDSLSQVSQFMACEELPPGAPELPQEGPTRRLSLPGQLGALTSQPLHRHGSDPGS

Regarding `CC(C)c1cccc(C(C)C)c1N1C(=O)c2ccc(O)cc2C1=O`, the Potency result in test [1], in test [6] and in test [7] was “inactive” each time. For the same molecule, the Potency in test [2] was 27.3 µM (active); in test [3], 31.7 µM (active); in test [4], 39.9 µM (active); in test [5], 12.6 µM (active).
Consider `OCCCS`, for which the Potency entry in test [1], in [8], in test [2], in test [3], in test [4] and in [5] was “inactive” in each case. The Potency result in test [6], in test [7] and in [9] was “inactive” throughout.
For `Oc1ccc(-c2ccccc2)c(Cl)c1`, the Potency result in test [1], in [7] and in test [9] was “inactive” in each case. Further, the Potency is 24.3 µM (active) in [2], 22.4 µM (active) in [4], 35.6 µM (active) in test [5] and 12.6 µM (active) in test [6].
For `CCCCNc1c(C(=O)OCC)c(C)nc2c1cnn2CC`, the Potency result in test [1], in test [8], in test [3] and in [7] was “inactive” in each case. The Potency in test [2] was 29.8 µM (active); in test [5] it was 27.5 µM (active); in test [6] it was 2.75 µM (active).
Turning to `CCCSS/C(CCO)=C(\C)N(C=O)Cc1cnc(C)nc1N`, the Potency entry in [10], in test [11], in [4] and in test [6] was “inactive” each time. In addition, the values for the Potency in test [3] and in [7] were 34.7 µM (active) and 12 µM (active), respectively.
As for `S=P(N1CC1)(N1CC1)N1CC1`, the Potency entry in test [1], in [8], in test [10], in test [11] and in [7] was “inactive” throughout. The Potency in test [3] is 48.6 µM (active); in test [4], 9.42 µM (active); in test [5], 19.3 µM (active); in [6] it was 57.7 µM (active).
In the case of `Cc1ccc(CCn2c3c(c4cc(Cl)ccc42)CN(C)CC3)cn1`, the Potency result in [1] and in [5] was “inactive” each time. For the same molecule, the Potency in test [3] is 7.76 µM (active); in [4], 17.4 µM (active); in [7], 12 µM (active).
Consider `CCOC(=O)[C@@](C)(N)Cc1ccc(O)c(O)c1`, for which the Potency entry in test [1], in test [2], in test [10], in test [11], in [5] and in test [6] was “inactive” throughout. The Potency entry in [7] and in [9] was “inactive” each time. In addition, the Potency in [3] was 8.71 µM (active).
`CC(C)OC(=O)c1cc(C(=O)OC(C)C)cc([N+](=O)[O-])c1`: the Potency entry in test [1] and in test [9] was “inactive” throughout. Moreover, the Potency in [2] was 19.8 µM (active); in test [3], 6.87 µM (active); in [4] it was 0.0816 µM (active); in [5] it was 0.84 µM (active); in [6] it was 2.33 µM (active).
As for `C[n+]1c2cc(N)ccc2cc2ccc(N)cc21` (tested in a mixture with another compound), the Potency result in test [1], in [5] and in [7] was “inactive” each time. Also, the Potency in test [3] was 15.5 µM (active); in [4], 38.9 µM (active); in [6] it was 2.19 µM (active).
Consider `C1CC(COCC2CO2)CCC1COCC1CO1` (stereo not given), for which the Potency entry in test [1], in test [8], in test [3], in test [7] and in test [9] was “inactive” throughout.
`CCCCCCOc1cc(C)c(O)c(C)c1C`: the Potency result in test [1] was “inactive”. The Potency in test [2] is 34.8 µM (active); in test [3], 25.5 µM (active); in test [4], 2.02 µM (active); in [5] it was 25.5 µM (active); in test [6], 11.4 µM (active); in [9], 28.6 µM (active).
Turning to `Oc1ccc(-c2ccc(O)cc2)cc1`, the Potency entry in test [1], in test [4], in test [5] and in test [7] was “inactive” in each case. In addition, the figures for the Potency in test [2] and in [6] were 48.9 µM (active) and 28.4 µM (active), respectively.
As to `CC(C(O)c1ccccc1)N(C)CCOC(c1ccccc1)c1ccccc1` (stereo not given), the Potency entry in test [1] and in test [6] was “inactive” in each case. Moreover, the Potency in test [2] is 7.5 µM (active); in test [3], 0.174 µM (active); in test [4], 7.76 µM (active); in test [5] it was 17.4 µM (active); in test [7], 1.69 µM (active).
For `CCC(C)(C)c1cc(O)c(C(C)(C)CC)cc1O`, the Potency entry in test [1], in test [3], in [6], in [7] and in test [9] was “inactive” throughout. The Potency in test [4] is 31.7 µM (active); in test [5], 63.3 µM (active).
Regarding `CCc1ccc(O)c(C(C)(C)C)c1`, the Potency result in test [1], in test [8], in test [2], in test [3] and in test [9] was “inactive” in each case. The Potency was 17.8 µM (active) in test [4], 31.7 µM (active) in test [5] and 35.6 µM (active) in test [6].
As to `COc1cc(C(C)C)c2c(c1)S(=O)(=O)N(COc1cc(=O)n3cccc(OCCN4CCCCC4)c3n1)C2=O`, the caspase-3/7 activation in [1] is -0.224% [at 19 µM]. The Potency in [2] was 13 µM (active); in test [9], 0.301 µM (active). Further, in [6], the activity change, negative = inhibition is -18.4% [at 23.6 µM].
As for `CN1CCN(C2Cc3ccccc3Sc3ccc(Cl)cc32)CC1` (stereo not given), the Potency entry in test [1], in [2] and in test [6] was “inactive” each time. Moreover, the Potency in test [10] is 31.6 µM (active); in test [3], 0.347 µM (active); in test [4] it was 11 µM (active); in [7] it was 0.848 µM (active).
For `CCC(=O)OCCc1ccccc1`, the Potency result in test [1], in test [8], in [3], in test [4], in [7] and in test [9] was “inactive” throughout. For the same molecule, the Potency in test [5] is 13.6 µM (active).
Consider `CC(C)(c1cc(Br)c(OCCO)c(Br)c1)c1cc(Br)c(OCCO)c(Br)c1`, for which, in test [1], the Potency entry was “inactive”. The Potency was 4.75 µM (active) in [2]; 6.94 µM (active) in test [4]; 4.38 µM (active) in test [5]; 27.6 µM (active) in [6]; 49.2 µM (active) in test [9].
For the molecule `CN(C)CCCN1c2ccccc2Sc2ccc(C(F)(F)F)cc21`, the Potency is 0.617 µM (active) in [3], 4.36 µM (active) in [4], 3.63 µM (active) in [6] and 2.68 µM (active) in [7]. The Potency result in [5] and in test [9] was “inactive” in each case.
Consider `CCc1c(C(=O)O)c(=O)cnn1-c1ccc(Cl)cc1`, for which the Potency result in test [1], in test [2], in test [3], in test [4], in test [5] and in test [6] was “inactive” in each case. In addition, the Potency result in [7] and in [9] was “inactive” in each case.
